From PubChem BioAssay AID1159580 (chemical genetic matrix, 2015)
Where “and” joins values, the source holds several entries; their conditions need not be identical. Equal values may be shown once. Hit rate of the full screen: of about 5,500 compounds, about 2,000 (36%) were called active. Inconclusive results (about 18%) are left out. Some of the results follow. Values without a mark were called inactive. Cut-off read from the data, not from the text of the source: active = normalized growth mostly below about 0.91 (no sharp cut-off); inconclusive = no clear call, values can overlap the other calls; inactive = mostly above about 0.92.

Assay: chemical genetic growth profiling, strain panel (AID 1159580);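 note: tested at 20 µM; growth read once vehicle control cultures reached saturation at 30 °C; 1 = growth at the plate median or of vehicle wells; lower values mean less growth of the strain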
Conditions: S. cerevisiae deletion strains, growth OD

CCN(CC)C(=S)SSC(=S)N(CC)CC
normalized growth (locus YAL013W, strain DEP1, hits give low values): 0.0629 (active) and 0.897 (active) | normalized growth (locus YAL021C, strain ccr4, hits give low values): 0.0672 (active) | normalized growth (locus YAL026C, strain drs2, hits give low values): 0.0682 (active) | normalized growth (locus YAL030W, strain snc1, hits give low values): 0.0564 (active) | normalized growth (locus YAL040C, strain CLN3, hits give low values): 0.308 (active) | normalized growth (locus YBL061C, strain skt5, hits give low values): 0.062 (active) | normalized growth (locus YBR009C, strain hhf1, hits give low values): 0.0652 (active) | normalized growth (locus YBR021W, strain FUR4, hits give low values): 0.0934 (active) | normalized growth (locus YBR023C, strain chs3, hits give low values): 0.0638 (active) | normalized growth (locus YBR171W, strain sec66, hits give low values): 0.0771 (active) | normalized growth (locus YBR229C, strain ROT2, hits give low values): 0.426 (active) | normalized growth (locus YBR231C, strain swc5, hits give low values): 0.0656 (active) | normalized growth (locus YBR279W, strain paf1, hits give low values): 0.063 (active) | normalized growth (locus YCL011C, strain gbp2, hits give low values): 0.0576 (active) | normalized growth (locus YCL016C, strain dcc1, hits give low values): 0.065 (active) | normalized growth (locus YCL029C, strain bik1, hits give low values): 0.135 (active) | normalized growth (locus YCL061C, strain MRC1 (second series), hits give low values): 0.936 (active) | normalized growth (locus YCL061C, strain MRC1, hits give low values): 0.0667 (active) | normalized growth (locus YCL069W, strain vba3, hits give low values): 0.0629 (active) | normalized growth (locus YCR088W, strain abp1, hits give low values): 0.062 (active) | normalized growth (locus YDL005C, strain med2, hits give low values): 0.0753 (active) | normalized growth (locus YDL035C, strain GPR1, hits give low values): 0.0484 (active) | normalized growth (locus YDL040C, strain nat1, hits give low values): 0.0568 (active) | normalized growth (locus YDL074C, strain BRE1, hits give low values): 0.0817 (active) | normalized growth (locus YDL101C, strain DUN1, hits give low values): 0.068 (active) | normalized growth (locus YDL134C, strain PPH21, hits give low values): 0.0516 (active) | normalized growth (locus YDL185W, strain tfp1, hits give low values): 0.788 (active) | normalized growth (locus YDL192W, strain arf1, hits give low values): 0.0621 (active) | normalized growth (locus YDR001C, strain nth1, hits give low values): 0.0666 (active) | normalized growth (locus YDR069C, strain doa4, hits give low values): 0.0647 (active) | normalized growth (locus YDR101C, strain arx1, hits give low values): 0.101 (active) | normalized growth (locus YDR137W, strain rgp1, hits give low values): 0.0968 (active) | normalized growth (locus YDR150W, strain NUM1, hits give low values): 0.0605 (active) | normalized growth (locus YDR159W, strain sac3, hits give low values): 0.0932 (active) | normalized growth (locus YDR162C, strain NBP2, hits give low values): 0.0518 (active) | normalized growth (locus YDR195W, strain ref2): 0.121 (active) | normalized growth (locus YDR297W, strain sur2, hits give low values): 0.0658 (active) | normalized growth (locus YDR318W, strain mcm21, hits give low values): 0.0632 (active) | normalized growth (locus YDR334W, strain swr1, hits give low values): 0.066 (active) | normalized growth (locus YDR335W, strain msn5, hits give low values): 0.0613 (active) | normalized growth (locus YDR363W, strain ESC2, hits give low values): 0.997 | normalized growth (locus YDR388W, hits give low values): 0.0574 (active) | normalized growth (locus YDR392W, strain spt3, hits give low values): 0.103 (active) | normalized growth (locus YDR502C, strain sam2, hits give low values): 0.0592 (active) | normalized growth (locus YEL003W, strain gim4, hits give low values): 0.0548 (active) | normalized growth (locus YEL037C, strain rad23, hits give low values): 0.0581 (active) | normalized growth (locus YEL061C, strain CIN8 (second series), hits give low values): 0.0638 (active) | normalized growth (locus YEL061C, strain CIN8, hits give low values): 0.0531 (active) | normalized growth (locus YER015W, strain faa2, hits give low values): 0.0589 (active) | normalized growth (locus YER016W, strain bim1, hits give low values): 0.0621 (active) | normalized growth (locus YER110C, hits give low values): 0.0748 (active) | normalized growth (locus YER111C, strain swi4, hits give low values): 0.0842 (active) | normalized growth (locus YER155C, strain BEM2 (second series), hits give low values): 0.092 (active) | normalized growth (locus YER155C, strain BEM2, hits give low values): 0.0787 (active) | normalized growth (locus YER167W, strain BCK2, hits give low values): 0.0526 (active) | normalized growth (locus YFR010W, strain ubp6, hits give low values): 0.0704 (active) | normalized growth (locus YGL078C, strain dbp3, hits give low values): 0.0558 (active) | normalized growth (locus YGL086W, strain mad1, hits give low values): 0.0539 (active) | normalized growth (locus YGL167C, strain pmr1, hits give low values): 0.0736 (active) | normalized growth (locus YGL173C, strain kem1, hits give low values): 0.0686 (active) | normalized growth (locus YGL227W, strain vid30, hits give low values): 0.0649 (active) | normalized growth (locus YGL240W, strain doc1, hits give low values): 0.0818 (active) | normalized growth (locus YGL248W, strain PDE1, hits give low values): 0.0479 (active) | normalized growth (locus YGL253W, strain hxk2, hits give low values): 0.0556 (active) | normalized growth (locus YGR078C, strain PAC10, hits give low values): 0.0528 (active) | normalized growth (locus YGR135W, strain pre9, hits give low values): 0.0614 (active) | normalized growth (locus YGR229C, strain SMI1, hits give low values): 0.0585 (active) and 0.186 (active) | normalized growth (locus YGR252W, strain gcn5, hits give low values): 0.111 (active) | normalized growth (locus YHR013C, strain ard1, hits give low values): 0.114 (active) | normalized growth (locus YHR027C, strain rpn1, hits give low values): 0.0617 (active) | normalized growth (locus YHR030C, strain SLT2, hits give low values): 0.0521 (active) and 0.114 (active) | normalized growth (locus YHR079C, strain IRE1 (second series), hits give low values): 0.0828 (active) | normalized growth (locus YHR079C, strain IRE1, hits give low values): 0.111 (active) | normalized growth (locus YHR094C, strain hxt1, hits give low values): 0.0606 (active) | normalized growth (locus YHR129C, strain ARP1, hits give low values): 0.0581 (active) | normalized growth (locus YHR142W, strain chs7, hits give low values): 0.0762 (active) | normalized growth (locus YHR200W, strain rpn10, hits give low values): 0.0631 (active) | normalized growth (locus YIL066C, strain RNR3, hits give low values): 0.0508 (active) | normalized growth (locus YIL073C, strain SPO22, hits give low values): 0.104 (active) | normalized growth (locus YIL125W, strain kgd1, hits give low values): 0.0593 (active) | normalized growth (locus YIR030C, strain dcg1, hits give low values): 0.0587 (active) | normalized growth (locus YJL092W, strain hpr5, hits give low values): 0.0611 (active) | normalized growth (locus YJL095W, strain BCK1 (second series), hits give low values): 0.0583 (active) | normalized growth (locus YJL095W, strain BCK1, hits give low values): 0.0582 (active) and 0.114 (active) | normalized growth (locus YJL115W, strain asf1, hits give low values): 0.0765 (active) | normalized growth (locus YJL129C, strain trk1, hits give low values): 0.0869 (active) | normalized growth (locus YJL134W, strain LCB3, hits give low values): 0.0503 (active) | normalized growth (locus YJL154C, strain vps35, hits give low values): 0.0608 (active) | normalized growth (locus YJL164C, strain tpk1, hits give low values): 0.0649 (active) | normalized growth (locus YJL166W, strain qcr8, hits give low values): 0.0615 (active) | normalized growth (locus YJL168C, strain set2, hits give low values): 0.0602 (active) | normalized growth (locus YJL187C, strain SWE1 (second series), hits give low values): 0.102 (active) | normalized growth (locus YJL187C, strain SWE1, hits give low values): 0.0577 (active) | normalized growth (locus YJR043C, strain POL32, hits give low values): 0.0598 (active) | normalized growth (locus YJR066W, strain TOR1, hits give low values): 0.00329 (active)
